One experiment addresses Albumin (Bos taurus) (UniProt P02769). In words: bovine serum albumin binders on microarray, profiling panel, artefact control for SMM control protein annotation, biochemical, small-molecule microarray, Alexa647 label, 635/667 nm fluorescence (AID 1118).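 Also: score merges 667 nm emission intensity and signal-to-noise per printed compound spot.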 The settings on record: BSA-A647 binding, fluorescence 635 nm, higher = more signal.
Experiment [1] can be described thus: small-molecule microarray binders of probe aXIP, primary screen, biochemical, NeuroSMM set, 635/667 nm fluorescence (AID 1119).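 Also: probe is the protein aXip251-270 applied at 1 µg/mL to compound-printed slides; binding of probe to printed compounds measured as 667 nm fluorescence plus signal to noise.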 To be noted: higher = more signal, called active from +8 up or from −8 down.
Experiment [2] can be described thus: small-molecule binders of probe aNOTCH3, primary screen, biochemical, small-molecule microarray, 635/667 nm fluorescence (AID 1120).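 Also: probe is a biotin-tagged antibody raised against NOTCH3 rather than NOTCH3 protein; score merges spot fluorescence near 667 nm with spot signal to noise.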 To be noted: higher = more signal.
The nature of experiment [3]: small-molecule binders of probe aNOTCH2, primary screen, biochemical, small-molecule microarray, 635/667 nm fluorescence (AID 1121).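 Also: score merges feature fluorescence read at 667 nm with its signal to noise.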 The settings on record: higher = more signal.
Experiment [4] deals with Carbonic anhydrase 2 (Homo sapiens) (UniProt P00918). The experiment can be described thus: CAII small-molecule binders, profiling panel, biochemical, small-molecule microarray, Alexa647-labelled CAII (AID 1122). To be noted: CAII-A647 binding fluorescence, higher = more signal.
Experiment [5] in a line: COS7 lysate on small-molecule microarray, probe aHis, 635 nm (AID 1123).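 Also: z-score combines 667nm fluorescence intensity with signal-to-noise per printed compound spot.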 To be noted: COS7 cell lysate, fluorescence, higher = more signal.
Experiment [6] in a line: compound binding in COS7 lysate, probe aLAP1, primary screen, cell lysate, small-molecule microarray (AID 1124).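 Also: lysate comes from COS7 cells expressing LAP1 and is applied at 0.3 µg/mL; score merges spot fluorescence near 667 nm with signal-to-noise over triplicate slides.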 The settings on record: probe aLAP1, fluorescence, higher = more signal.
A further experiment deals with Sam68 (KHDRBS1). In words: Sam68 small-molecule binders, primary screen, biochemical, small-molecule microarray, 635 nm fluorescence (AID 1125).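 Also: score merges 667 nm channel intensity with signal to noise over triplicate slides.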 To be noted: small-molecule microarray binding, higher = more signal.
The subject of experiment [7] is Chordin-like protein 2 (CHRDL2). In words: CHRDL2 small-molecule binders, primary screen, biochemical, small-molecule microarray, 635 nm fluorescence (AID 1126).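 Also: printed compound slides probed with Chrdl2 protein at 4 µg/mL for 1 h at 4 C; score merges 667 nm emission intensity with signal to noise over three replicate slides.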 The settings on record: small-molecule microarray binding, fluorescence 635 nm; higher = more signal.
In experiment [8] the target is Concanavalin-A (Canavalia ensiformis) (UniProt P02866). The experiment can be described thus: ConA small-molecule binders, primary screen, artefact control for SMM control protein annotation, biochemical, small-molecule microarray, Alexa647 label, 635 nm (AID 1127).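 Also: z combines 667 nm emission intensity with signal-to-noise across three replicate slides.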 To be noted: ConA-A647 binding fluorescence, higher = more signal.
Sequence of Concanavalin-A (Canavalia ensiformis) (P02866 whole entry, looked up): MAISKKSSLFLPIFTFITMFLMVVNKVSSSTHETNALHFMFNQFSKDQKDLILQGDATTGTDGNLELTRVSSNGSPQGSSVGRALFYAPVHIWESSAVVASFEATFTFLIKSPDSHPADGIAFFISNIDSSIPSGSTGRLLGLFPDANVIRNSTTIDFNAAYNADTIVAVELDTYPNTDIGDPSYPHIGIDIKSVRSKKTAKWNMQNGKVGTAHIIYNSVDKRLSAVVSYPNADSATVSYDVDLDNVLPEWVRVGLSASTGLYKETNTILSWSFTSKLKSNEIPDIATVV
Experiment [9] can be described thus: anti-His antibody binders, primary screen, artefact control for SMM control protein annotation, biochemical, small-molecule microarray, 635 nm fluorescence (AID 1128).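 Also: score merges feature fluorescence with signal-to-noise for each printed compound spot.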 The settings on record: anti-His Alexa647 antibody binding, higher = more signal.
Experiment [10] relates to Human papillomavirus type 1a E7 protein (residues 1-88). In words: HPV1a E7 small-molecule binders, primary screen, biochemical, small-molecule microarray, residues 1-88, 635 nm (AID 1129). The settings on record: small-molecule microarray binding, fluorescence 635 nm; higher = more signal.
The target of experiment [11] is Focal adhesion kinase 1 (Homo sapiens) (UniProt Q05397). In words: small-molecule microarray binders of FAK, primary screen, biochemical, 635/667 nm fluorescence, BSA, DTT (AID 1130).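 Also: composite of spot emission at 667 nm and signal to noise over triplicate slides.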 To be noted: PTK2 binding, 635 nm fluorescence, higher = more signal.
Sequence of Focal adhesion kinase 1 (Homo sapiens) (Q05397 whole entry, looked up): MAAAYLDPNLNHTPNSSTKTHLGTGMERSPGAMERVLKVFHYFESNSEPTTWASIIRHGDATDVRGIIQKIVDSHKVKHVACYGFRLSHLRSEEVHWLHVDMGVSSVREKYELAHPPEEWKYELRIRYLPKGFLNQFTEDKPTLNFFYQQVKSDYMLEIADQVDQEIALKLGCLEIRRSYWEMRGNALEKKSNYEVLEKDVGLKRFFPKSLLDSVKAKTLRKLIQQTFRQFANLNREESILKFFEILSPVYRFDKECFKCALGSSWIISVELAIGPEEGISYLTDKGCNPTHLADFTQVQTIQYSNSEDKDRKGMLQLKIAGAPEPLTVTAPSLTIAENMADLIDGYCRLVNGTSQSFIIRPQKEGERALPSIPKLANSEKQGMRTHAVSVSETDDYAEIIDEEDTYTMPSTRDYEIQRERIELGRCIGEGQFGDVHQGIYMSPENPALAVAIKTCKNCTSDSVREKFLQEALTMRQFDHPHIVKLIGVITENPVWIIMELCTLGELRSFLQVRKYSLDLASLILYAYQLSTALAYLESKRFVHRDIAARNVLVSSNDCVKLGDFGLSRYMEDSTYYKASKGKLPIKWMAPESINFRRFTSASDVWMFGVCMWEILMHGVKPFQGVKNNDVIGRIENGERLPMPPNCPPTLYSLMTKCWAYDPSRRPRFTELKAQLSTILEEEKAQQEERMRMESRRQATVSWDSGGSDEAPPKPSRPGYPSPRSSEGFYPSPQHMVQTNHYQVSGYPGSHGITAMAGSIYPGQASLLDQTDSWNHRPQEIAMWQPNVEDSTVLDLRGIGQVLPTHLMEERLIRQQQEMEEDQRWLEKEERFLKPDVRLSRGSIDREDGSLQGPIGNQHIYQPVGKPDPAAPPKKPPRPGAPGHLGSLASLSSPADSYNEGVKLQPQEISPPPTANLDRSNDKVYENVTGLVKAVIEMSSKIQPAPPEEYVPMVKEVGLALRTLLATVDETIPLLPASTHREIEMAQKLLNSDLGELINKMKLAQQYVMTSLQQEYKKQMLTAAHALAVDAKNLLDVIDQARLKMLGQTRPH
In experiment [12] the test system is Fibrinogen (Alexa647-labelled). The experiment can be described thus: fibrinogen binders on compound microarrays, profiling panel, artefact control for SMM control-protein annotation, biochemical, small-molecule microarray, 635/667 nm fluorescence (AID 1131).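 Also: z-score merges 667 nm fluorescence with per-spot signal-to-noise over triplicate slides.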 The settings on record: fibrinogen-A647 binding fluorescence, higher = more signal.
In experiment [13] the target is Follistatin (Homo sapiens) (UniProt P19883). The experiment can be described thus: follistatin binders on small-molecule microarrays, primary screen, biochemical, small-molecule microarray, 635/667 nm fluorescence (AID 1132). To be noted: FST binding, 635 nm fluorescence, higher = more signal.
Sequence of Follistatin (Homo sapiens) (P19883 whole entry, looked up): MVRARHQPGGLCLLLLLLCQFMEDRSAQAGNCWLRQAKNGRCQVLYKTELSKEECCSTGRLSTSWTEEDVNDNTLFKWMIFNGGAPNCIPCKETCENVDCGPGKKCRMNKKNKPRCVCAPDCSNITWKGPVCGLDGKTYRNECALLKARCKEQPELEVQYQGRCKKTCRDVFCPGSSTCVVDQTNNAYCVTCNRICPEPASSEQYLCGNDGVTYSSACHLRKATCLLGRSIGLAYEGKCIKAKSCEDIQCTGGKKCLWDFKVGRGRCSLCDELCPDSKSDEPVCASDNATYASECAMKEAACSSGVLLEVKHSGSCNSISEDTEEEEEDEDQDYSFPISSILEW
The target of experiment [14] is Fibroblast growth factor 2 (Homo sapiens) (UniProt P09038). In words: FGF2 binders on small-molecule microarrays, primary screen, biochemical, small-molecule microarray, 635/667 nm fluorescence (AID 1133). To be noted: small-molecule microarray binding, FGF2, fluorescence 635/667; higher = more signal.
Sequence of Fibroblast growth factor 2 (Homo sapiens) (P09038 whole entry, looked up): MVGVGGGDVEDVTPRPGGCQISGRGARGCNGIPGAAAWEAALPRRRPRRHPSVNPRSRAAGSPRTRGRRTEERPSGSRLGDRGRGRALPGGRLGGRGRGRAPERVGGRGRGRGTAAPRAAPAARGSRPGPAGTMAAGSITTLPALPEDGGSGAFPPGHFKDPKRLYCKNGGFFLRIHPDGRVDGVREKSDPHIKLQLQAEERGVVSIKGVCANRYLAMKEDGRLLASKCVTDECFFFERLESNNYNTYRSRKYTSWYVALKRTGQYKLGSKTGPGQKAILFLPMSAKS
Experiment [15] in a line: mitochondrial membrane potential change in A549 cells, profiling panel, cell-based, JC-1 fluorescence, basal, 24 h, 100 nL (AID 1138).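 Also: A549 lung adenocarcinoma cells under basal conditions with no added stimulus; test concentration not given here.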 To be noted: higher = more signal.
A further experiment has as its system Lefty1. The experiment can be described thus: Lefty1 binders on small-molecule microarrays, primary screen, biochemical, small-molecule microarray, 635/667 nm fluorescence (AID 1139). The settings on record: small-molecule microarray binding, fluorescence 635/667; higher = more signal.
Experiment [16] concerns wheat germ agglutinin (Triticum aestivum), Alexa647-labelled. The experiment can be described thus: wheat germ agglutinin binders on compound microarrays, profiling panel, artefact control for SMM control-protein annotation, biochemical, small-molecule microarray, 635/667 nm fluorescence (AID 1140).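 Also: score merges 667 nm feature emission with signal to noise over triplicate slides.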 The settings on record: WGA-A647 binding, 635 nm fluorescence, higher = more signal.

Experiment [17] addresses Luciferin 4-monooxygenase (Photinus pyralis) (UniProt P08659). The experiment can be described thus: firefly luciferase enzyme inhibitors, primary screen, biochemical, luminescence, purified enzyme, 2006 set (AID 1141).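 Also: cell-free assay with purified firefly luciferase at 100 ng per well in PBS; test concentration not given here.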 The settings on record: SteadyGlo luminescence, 30 min, higher = more signal, called active from +8 up or from −8 down.

This is an account of results in PubChem BioAssay.

The structures appear in SMILES notation. Activity calls are given as the source filed them.

Sequence of Luciferin 4-monooxygenase (Photinus pyralis) (P08659 whole entry, looked up): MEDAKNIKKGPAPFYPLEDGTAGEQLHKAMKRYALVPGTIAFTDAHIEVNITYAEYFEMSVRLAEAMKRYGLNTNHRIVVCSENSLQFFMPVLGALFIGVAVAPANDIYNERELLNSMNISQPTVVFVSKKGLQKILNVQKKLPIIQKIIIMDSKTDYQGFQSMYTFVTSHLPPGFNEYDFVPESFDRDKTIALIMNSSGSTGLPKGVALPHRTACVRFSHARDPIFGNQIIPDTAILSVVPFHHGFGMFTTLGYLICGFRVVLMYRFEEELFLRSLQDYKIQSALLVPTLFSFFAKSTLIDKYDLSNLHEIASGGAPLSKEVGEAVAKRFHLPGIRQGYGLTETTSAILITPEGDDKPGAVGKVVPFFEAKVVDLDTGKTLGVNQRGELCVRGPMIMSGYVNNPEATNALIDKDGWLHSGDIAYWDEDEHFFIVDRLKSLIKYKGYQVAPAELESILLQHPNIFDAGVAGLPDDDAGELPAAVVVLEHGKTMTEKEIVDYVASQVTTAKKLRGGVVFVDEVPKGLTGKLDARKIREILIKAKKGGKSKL
Sequence of Albumin (Bos taurus) (P02769 whole entry, looked up): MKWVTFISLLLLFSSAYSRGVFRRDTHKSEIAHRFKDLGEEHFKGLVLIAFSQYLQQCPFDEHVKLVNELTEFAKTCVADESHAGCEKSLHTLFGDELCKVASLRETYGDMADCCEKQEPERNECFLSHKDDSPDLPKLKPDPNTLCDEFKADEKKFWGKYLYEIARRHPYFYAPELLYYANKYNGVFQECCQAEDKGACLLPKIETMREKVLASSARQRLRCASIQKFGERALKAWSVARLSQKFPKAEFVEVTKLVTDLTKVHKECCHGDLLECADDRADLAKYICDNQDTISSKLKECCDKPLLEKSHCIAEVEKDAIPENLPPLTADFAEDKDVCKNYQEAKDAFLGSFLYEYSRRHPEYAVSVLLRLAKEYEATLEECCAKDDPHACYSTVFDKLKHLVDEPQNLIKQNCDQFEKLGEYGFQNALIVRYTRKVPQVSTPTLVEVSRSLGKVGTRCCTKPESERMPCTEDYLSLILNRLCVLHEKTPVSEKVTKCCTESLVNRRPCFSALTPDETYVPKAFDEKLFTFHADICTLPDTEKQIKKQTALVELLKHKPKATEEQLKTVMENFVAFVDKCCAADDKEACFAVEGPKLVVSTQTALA

Take `CC[C@@H](c1ccccc1)n1c(=O)n2n(c1=O)[C@H]1[C@H](O)[C@@H]3O[C@@H]3C(=NOCC=C(C)CCC=C(C)C)[C@H]1CC2`: the composite z-score with Albumin (Bos taurus) was -0.258; in experiment [2] it was 0.192; in experiment [3], -0.084; in experiment [4], 0.406; in experiment [5], 0.689; in experiment [6], -0.194. Besides, the composite z-score amounted to 1.29 in the experiment on Sam68 (KHDRBS1); 0.552 in experiment [7]; 0.548 in [8]; 0.592 in experiment [9]; 1.1 in [10]; 0.301 in experiment [11]. Further, the composite z-score in experiment [12] was 0.417; in experiment [13], 0.708; in experiment [14], 0.55; with Lefty1, 1.25; in experiment [16], 0.359. Besides, in experiment [1], the composite Z-score is -0.183 (inactive). For the same compound, the z-score was 0.0549 in [15] and -0.726 (inactive) in experiment [17].
For `COC(=O)C1=C(C)[C@@H](O)[C@@H](C)[C@H](c2c(OC)c(OC)c(C)c(OC)c2OC)O1`, the composite z-score with Albumin (Bos taurus) is 0.529; in [2] it was -0.0615; in experiment [3], -0.14; in experiment [4] it was 0.298; in experiment [5] it was 0.206; in experiment [6] it was -0.064. For the same compound, the composite z-score is -0.441 with Sam68 (KHDRBS1); 0.336 in experiment [7]; 0.484 in experiment [8]; 0.174 in experiment [9]; 0.113 in [10]; 0.132 in experiment [11]. The composite z-score in experiment [12] is -1.27; in experiment [13] it was 0.194; in experiment [14], 0.236; in the experiment on Lefty1 it was 0.475; in experiment [16], -0.611. For the same compound, the composite Z-score in experiment [1] was -0.461 (inactive). Moreover, the z-score was -0.485 in experiment [15] and -0.0386 (inactive) in [17].
With `CCCNC(=O)OC[C@H]1O[C@H](CCON=C2[C@H]3CCn4c(=O)n(-c5ccccc5)c(=O)n4[C@H]3[C@H](O)[C@@H]3O[C@H]23)C=C[C@@H]1Oc1ccc(OC)cc1`, the composite z-score in the experiment with Albumin (Bos taurus) is 0.704; in [2] it was -0.0377; in [3], -0.0444; in [4], 0.167; in experiment [5], 0.73; in experiment [6], 0.587. Moreover, the composite z-score was 0.522 with Sam68 (KHDRBS1); 0.318 in experiment [7]; 0.216 in experiment [8]; -0.429 in experiment [9]; 0.281 in [10]; 0.172 in experiment [11]. For the same compound, the composite z-score in experiment [12] came to 0.297; in [13], 0.146; in [14], 0.409; in the experiment on Lefty1, 0.502; in [16], 0.201. Besides, in experiment [1], the composite Z-score is 2.63 (inactive). In addition, the z-score was -0.0269 in [15] and 0.0766 (inactive) in experiment [17].
Regarding `CC(C)C[C@@H]1NC(=O)[C@H]2C[C@@H](C(=O)O)[C@@H](c3ccc(O)cc3)N2C1=O`, the composite z-score with Albumin (Bos taurus) was 0.111; in experiment [2], -0.0311; in experiment [3], -0.0586; in experiment [4], 0.419; in experiment [5], 0.666; in experiment [6], -0.79. For the same compound, the composite z-score in the experiment with Sam68 (KHDRBS1) was 0.62; in experiment [7], 0.51; in experiment [8], 0.684; in [9], 3.44; in experiment [10], -0.526; in experiment [11], -0.199. For the same compound, the composite z-score was -0.0448 in experiment [12]; 1.34 in [13]; 0.85 in experiment [14]; 0.874 in the experiment with Lefty1; 0.242 in experiment [16]. In experiment [1], the composite Z-score was -0.2 (inactive). Further, the z-score was -0.986 in experiment [15] and -1.2 (inactive) in experiment [17].
Consider `[N-]=[N+]=Nc1ccccc1C[C@@]1(C(N)=O)N=C(c2ccc(OCCCO)cc2)O[C@@H]1c1ccccc1`, for which the composite z-score is 0.841 with Albumin (Bos taurus); -0.0014 in experiment [2]; -0.0633 in [3]; 0.723 in experiment [4]; 1.74 in experiment [5]; 0.567 in experiment [6]. Also, the composite z-score in the experiment on Sam68 (KHDRBS1) is 1.05; in [7], -1.26; in [8] it was 0.704; in experiment [9], 0.42; in [10], 1.02; in experiment [11] it was 0.645. For the same compound, the composite z-score in [12] was -0.367; in [13], 0.283; in [14] it was -0.403; in the experiment on Lefty1, -1.27; in [16], 0.402. Further, in [1], the composite Z-score is 0.0117 (inactive). In addition, the z-score was -0.971 in experiment [15] and -3.86 (inactive) in experiment [17].
